Results as given in PubChem BioAssay.
“And” between values parts separate entries of the source, which are not always exact repeats. Identical values can stand only once. The source made the active and inactive calls.

Assays:
Albumin (Bos taurus) = Albumin (Bos taurus) (UniProt P02769); experiment: bovine serum albumin binders on microarray, profiling panel, artefact control for SMM control protein annotation, biochemical, small-molecule microarray, Alexa647 label, 635/667 nm fluorescence (AID 1118); conditions: BSA-A647 binding, fluorescence 635 nm, higher = more signal;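 also: score merges 667 nm emission intensity and signal-to-noise per printed compound spot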
[1] = small-molecule microarray binders of probe aXIP, primary screen, biochemical, NeuroSMM set, 635/667 nm fluorescence (AID 1119); conditions: higher = more signal, called active from +8 up or from −8 down;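 also: probe is the protein aXip251-270 applied at 1 µg/mL to compound-printed slides; binding of probe to printed compounds measured as 667 nm fluorescence plus signal to noise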
[2] = small-molecule binders of probe aNOTCH3, primary screen, biochemical, small-molecule microarray, 635/667 nm fluorescence (AID 1120); conditions: higher = more signal;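 also: probe is a biotin-tagged antibody raised against NOTCH3 rather than NOTCH3 protein; score merges spot fluorescence near 667 nm with spot signal to noise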
[3] = small-molecule binders of probe aNOTCH2, primary screen, biochemical, small-molecule microarray, 635/667 nm fluorescence (AID 1121); conditions: higher = more signal;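 also: score merges feature fluorescence read at 667 nm with its signal to noise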
[4] = target: Carbonic anhydrase 2 (Homo sapiens) (UniProt P00918); experiment: CAII small-molecule binders, profiling panel, biochemical, small-molecule microarray, Alexa647-labelled CAII (AID 1122); conditions: CAII-A647 binding fluorescence, higher = more signal
[5] = COS7 lysate on small-molecule microarray, probe aHis, 635 nm (AID 1123); conditions: COS7 cell lysate, fluorescence, higher = more signal;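 also: z-score combines 667nm fluorescence intensity with signal-to-noise per printed compound spot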
[6] = compound binding in COS7 lysate, probe aLAP1, primary screen, cell lysate, small-molecule microarray (AID 1124); conditions: probe aLAP1, fluorescence, higher = more signal;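 also: lysate comes from COS7 cells expressing LAP1 and is applied at 0.3 µg/mL; score merges spot fluorescence near 667 nm with signal-to-noise over triplicate slides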
Sam68 (KHDRBS1) = experiment: Sam68 small-molecule binders, primary screen, biochemical, small-molecule microarray, 635 nm fluorescence (AID 1125); conditions: small-molecule microarray binding, higher = more signal;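 also: score merges 667 nm channel intensity with signal to noise over triplicate slides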
[7] = test system: Chordin-like protein 2 (CHRDL2); experiment: CHRDL2 small-molecule binders, primary screen, biochemical, small-molecule microarray, 635 nm fluorescence (AID 1126); conditions: small-molecule microarray binding, fluorescence 635 nm; higher = more signal;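 also: printed compound slides probed with Chrdl2 protein at 4 µg/mL for 1 h at 4 C; score merges 667 nm emission intensity with signal to noise over three replicate slides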
[8] = target: Concanavalin-A (Canavalia ensiformis) (UniProt P02866); experiment: ConA small-molecule binders, primary screen, artefact control for SMM control protein annotation, biochemical, small-molecule microarray, Alexa647 label, 635 nm (AID 1127); conditions: ConA-A647 binding fluorescence, higher = more signal;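 also: z combines 667 nm emission intensity with signal-to-noise across three replicate slides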
Sequence of Concanavalin-A (Canavalia ensiformis) (P02866 whole entry, looked up): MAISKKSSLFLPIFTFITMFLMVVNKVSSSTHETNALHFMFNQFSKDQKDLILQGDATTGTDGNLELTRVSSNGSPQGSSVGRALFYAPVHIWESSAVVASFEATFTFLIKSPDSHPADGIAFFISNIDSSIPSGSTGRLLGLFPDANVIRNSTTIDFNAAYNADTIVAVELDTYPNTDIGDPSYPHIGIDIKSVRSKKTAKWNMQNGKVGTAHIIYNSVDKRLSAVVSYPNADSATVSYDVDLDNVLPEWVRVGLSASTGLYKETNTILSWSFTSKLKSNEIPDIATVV

Sequence of Albumin (Bos taurus) (P02769 whole entry, looked up): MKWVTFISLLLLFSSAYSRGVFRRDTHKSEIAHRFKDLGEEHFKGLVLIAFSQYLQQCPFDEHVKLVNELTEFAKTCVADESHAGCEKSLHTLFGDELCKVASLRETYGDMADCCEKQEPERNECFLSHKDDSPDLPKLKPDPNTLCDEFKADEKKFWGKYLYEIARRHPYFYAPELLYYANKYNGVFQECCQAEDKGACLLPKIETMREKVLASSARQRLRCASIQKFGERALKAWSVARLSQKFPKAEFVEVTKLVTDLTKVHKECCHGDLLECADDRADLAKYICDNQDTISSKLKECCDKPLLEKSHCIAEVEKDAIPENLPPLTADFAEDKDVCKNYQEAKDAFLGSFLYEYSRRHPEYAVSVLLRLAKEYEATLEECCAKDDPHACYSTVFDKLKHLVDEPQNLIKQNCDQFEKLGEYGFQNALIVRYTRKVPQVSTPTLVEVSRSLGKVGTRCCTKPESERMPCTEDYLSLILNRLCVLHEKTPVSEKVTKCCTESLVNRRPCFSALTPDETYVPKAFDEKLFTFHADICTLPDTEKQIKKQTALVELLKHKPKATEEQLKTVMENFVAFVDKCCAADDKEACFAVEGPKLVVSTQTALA

| Compound | composite z-score (Albumin (Bos taurus)) | composite Z-score [1] | composite z-score [2] | composite z-score [3] | composite z-score [4] | composite z-score [5] | composite z-score [6] | composite z-score (Sam68 (KHDRBS1)) | composite z-score [7] | composite z-score [8] |
| --- | --- | --- | --- | --- | --- | --- | --- | --- | --- | --- |
| CCOC(=O)c1ccc(NC(=O)O[C@H]2[C@H](OC(=O)Nc3ccccc3)[C@@H](OC(=O)Nc3ccccc3)[C@@H](OC)O[C@@H]2CO)cc1 | 0.905 and 0.893 | 1.09 (inactive) and 0.682 (inactive) | 0.228 and 0.318 | 0.0149 and -0.0131 | 0.527 and 0.688 | 2.63 and 1.91 | 0.336 and 0.278 | 1.31 | -0.193 and -0.279 | 1.23 and 1.17 |
| C=C(C)C(=O)OC[C@@H]1CN2[C@@H](CC[C@@H](C)[C@@H]2c2ccc(Br)cc2)C(=O)O1 | 0.635 | -0.0665 (inactive) | -0.127 | -0.153 | 0.195 | 0.774 | 0.937 | 1.16 | 0.426 | 0.363 |
| COCn1c2ccccc2c2nnc(C(C)=O)nc21 | -0.565 and -0.0926 | -0.158 (inactive) and -0.123 (inactive) | -0.0647 and 0.106 | -0.131 and -0.126 | 0.158 and -0.258 | -0.0769 and 0.263 | 0.325 and 0.155 | 0.132 and 0.584 | 0.488 and 0.54 | 0.133 and -0.0846 |
| C=CCN(C(=O)C(c1cccs1)N(C(=O)/C=C\C(=O)O)c1c(Cl)cccc1CO)C(C)(C)C (stereo not given) | -0.693 and -0.455 | 0.0333 (inactive) and 0.242 (inactive) | -0.538 and -0.562 | -0.125 and -0.182 | 0.884 and 0.936 | -0.625 and -0.42 | -0.766 and -0.131 | -1.95 and -0.769 | -2.35 and -3.64 | -1.12 and -0.782 |
| C=C[C@H](C)[C@H](O)c1ccc(O)c2ccccc12 | -0.401 and 0.473 | 0.0296 (inactive) and -0.906 (inactive) | -0.36 and -0.229 | -0.109 and -0.114 | 0.137 and 0.349 | -0.0769 and 0.283 | -0.055 and -0.15 | -0.512 and -0.791 | -0.14 and -0.152 | -1.05 and -0.559 |
| C[C@@H]1CC[C@H]2C(=O)O[C@H](CN=[N+]=[N-])CN2[C@H]1c1ccc(Br)cc1 | -0.507 and 0.491 | 0.142 (inactive) and 0.753 (inactive) | -0.125 and -0.197 | -0.245 and -0.0569 | -0.188 and -0.223 | -0.0295 and -0.382 | 0.268 and -0.329 | -0.167 and 0.113 | 0.735 and 0.382 | -0.726 and 0.0516 |
| CCN1C(=O)[C@H]2[C@H]3[C@H](O)[C@H](O)CC(=NOC[C@@H](O)COCc4ccco4)[C@@H]3CC[C@H]2C1=O | -0.423 and 0.677 | -1.03 (inactive) and -0.471 (inactive) | -0.161 and -0.0026 | -0.17 and -0.234 | -0.473 and 0.753 | -0.945 and 0.351 | -0.0847 and -0.0256 | -0.368 and 0.0907 | 1.54 and 0.0802 | -0.716 and 0.422 |
| COC(=O)[C@H](C)NC(=O)CCC1CC(OC(=O)NCCc2ccc(F)cc2)CC2(CCCC(COC(=O)NCCCN3CCCC3=O)O2)O1 (stereo not given in full) | 0.171 | 2.06 (inactive) | 0.0159 | 0.666 | 0.194 | 0.275 | 0.0736 | 1.3 | 0.407 | 1.07 |
